Hit rate of the full screen: of about 5,500 compounds, about 2,000 (36%) were called active. Roughly 18% stayed inconclusive and do not appear here. No stated cut-off is given here; in the data, active means normalized growth mostly below about 0.91 (no sharp cut-off); inconclusive means no clear call, values can overlap the other calls; inactive means mostly above about 0.92. This is one part of the list.
Test: chemical genetic growth profiling, strain panel (AID 1159580);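 further: tested at 20 µM; growth read once vehicle control cultures reached saturation at 30 °C; 1 = growth at the plate median or of vehicle wells; lower values mean less growth of the strain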
Details: growth OD

Measured: normalized growth

CCCCN(CCCC)CCCOC(=O)c1ccc(N)cc1
inactive: S. cerevisiae deletion strains, locus YJR075W, strain HOC1, hits give low values 0.981 | S. cerevisiae deletion strains, locus YKL009W, strain mrt4, hits give low values 0.989 | S. cerevisiae deletion strains, locus YKL068W, hits give low values 0.969 | S. cerevisiae deletion strains, locus YKL085W, strain MDH1 (second series), hits give low values 0.987 | S. cerevisiae deletion strains, locus YKL085W, strain MDH1, hits give low values 0.987 | S. cerevisiae deletion strains, locus YKL160W, strain elf1, hits give low values 0.995 | S. cerevisiae deletion strains, locus YKL190W, strain CNB1, hits give low values 0.988 | S. cerevisiae deletion strains, locus YKR001C, strain vps1, hits give low values 0.98 | S. cerevisiae deletion strains, locus YKR026C, strain gcn3, hits give low values 0.993 | S. cerevisiae deletion strains, locus YKR091W, strain srl3, hits give low values 0.992 | S. cerevisiae deletion strains, locus YLL001W, strain dnm1, hits give low values 0.996 | S. cerevisiae deletion strains, locus YLL026W, hits give low values 0.995 | S. cerevisiae deletion strains, locus YLL041C, strain sdh2, hits give low values 0.995 | S. cerevisiae deletion strains, locus YLR027C, strain aat2, hits give low values 0.996 | S. cerevisiae deletion strains, locus YLR039C, strain RIC1, hits give low values 0.863 | S. cerevisiae deletion strains, locus YLR058C, strain SHM2, hits give low values 0.99 | S. cerevisiae deletion strains, locus YLR102C, strain apc9, hits give low values 1.01 | S. cerevisiae deletion strains, locus YLR113W, strain HOG1, hits give low values 0.986 | S. cerevisiae deletion strains, locus YLR221C, strain rsa3, hits give low values 0.98 | S. cerevisiae deletion strains, locus YLR258W, strain gsy2, hits give low values 0.985 | S. cerevisiae deletion strains, locus YLR262C, strain YPT6 (second series), hits give low values 0.935 | S. cerevisiae deletion strains, locus YLR262C, strain YPT6, hits give low values 0.876 | S. cerevisiae deletion strains, locus YLR268W, strain sec22, hits give low values 0.92 | S. cerevisiae deletion strains, locus YLR320W, strain mms22, hits give low values 0.993 | S. cerevisiae deletion strains, locus YLR330W, strain CHS5, hits give low values 0.988 | S. cerevisiae deletion strains, locus YLR342W, strain FKS1 (second series), hits give low values 1.06 | S. cerevisiae deletion strains, locus YLR342W, strain FKS1, hits give low values 0.996 | S. cerevisiae deletion strains, locus YLR357W, strain rsc2, hits give low values 0.99 | S. cerevisiae deletion strains, locus YLR370C, strain arc18, hits give low values 0.995 | S. cerevisiae deletion strains, locus YLR371W, strain rom2, hits give low values 0.992 | S. cerevisiae deletion strains, locus YLR384C, strain iki3, hits give low values 0.995 | S. cerevisiae deletion strains, locus YLR418C, strain cdc73, hits give low values 1.02 | S. cerevisiae deletion strains, locus YML016C, strain PPZ1, hits give low values 0.993 | S. cerevisiae deletion strains, locus YML032C, strain rad52, hits give low values 0.965 | S. cerevisiae deletion strains, locus YML120C, strain ndi1, hits give low values 0.988 | S. cerevisiae deletion strains, locus YML124C, strain tub3, hits give low values 0.997 | S. cerevisiae deletion strains, locus YMR058W, strain fet3, hits give low values 0.999 | S. cerevisiae deletion strains, locus YMR078C, strain ctf18, hits give low values 0.993 | S. cerevisiae deletion strains, locus YMR125W, strain sto1, hits give low values 0.992 | S. cerevisiae deletion strains, locus YMR129W, hits give low values 0.988 | S. cerevisiae deletion strains, locus YMR205C, strain PFK2, hits give low values 0.991 | S. cerevisiae deletion strains, locus YMR223W, strain ubp8, hits give low values 1.01 | S. cerevisiae deletion strains, locus YMR231W, strain pep5, hits give low values 0.997 | S. cerevisiae deletion strains, locus YMR263W, strain SAP30, hits give low values 0.982 | S. cerevisiae deletion strains, locus YMR307W, strain GAS1, hits give low values 1.06 | S. cerevisiae deletion strains, locus YNL067W, strain RPL9B, hits give low values 0.963 | S. cerevisiae deletion strains, locus YNL071W, strain lat1, hits give low values 0.994 | S. cerevisiae deletion strains, locus YNL128W, strain TEP1, hits give low values 0.994 | S. cerevisiae deletion strains, locus YNL153C, strain GIM3, hits give low values 0.976 | S. cerevisiae deletion strains, locus YNL183C, strain NPR1, hits give low values 0.921 | S. cerevisiae deletion strains, locus YNL209W, strain ssb2, hits give low values 0.985 | S. cerevisiae deletion strains, locus YNL233W, strain BNI4, hits give low values 0.985 | S. cerevisiae deletion strains, locus YNL248C, strain rpa49, hits give low values 0.976 | S. cerevisiae deletion strains, locus YNL250W, strain rad50, hits give low values 0.983 | S. cerevisiae deletion strains, locus YNL271C, strain bni1, hits give low values 0.984 | S. cerevisiae deletion strains, locus YNL298W, strain CLA4, hits give low values 0.978 | S. cerevisiae deletion strains, locus YNL307C, strain MCK1, hits give low values 0.982 | S. cerevisiae deletion strains, locus YNL322C, strain KRE1 (second series), hits give low values 0.991 | S. cerevisiae deletion strains, locus YNL322C, strain KRE1, hits give low values 0.994 | S. cerevisiae deletion strains, locus YNR049C, strain mso1, hits give low values 0.998 | S. cerevisiae deletion strains, locus YNR052C, strain pop2, hits give low values 0.992 | S. cerevisiae deletion strains, locus YOL006C, strain TOP1, hits give low values 0.938 | S. cerevisiae deletion strains, locus YOL012C, strain htz1 0.971 | S. cerevisiae deletion strains, locus YOL147C, strain pex11, hits give low values 0.989 | S. cerevisiae deletion strains, locus YOR001W, strain rrp6, hits give low values 0.995 | S. cerevisiae deletion strains, locus YOR061W, strain CKA2, hits give low values 0.992 | S. cerevisiae deletion strains, locus YOR069W, strain VPS5, hits give low values 0.995 | S. cerevisiae deletion strains, locus YOR070C, strain gyp1, hits give low values 0.993 | S. cerevisiae deletion strains, locus YOR080W, strain dia2, hits give low values 0.996 | S. cerevisiae deletion strains, locus YOR083W, strain WHI5, hits give low values 0.984 | S. cerevisiae deletion strains, locus YOR106W, strain vam3, hits give low values 0.995 | S. cerevisiae deletion strains, locus YOR136W, strain idh2, hits give low values 0.994 | S. cerevisiae deletion strains, locus YOR144C, strain elg1, hits give low values 0.986 | S. cerevisiae deletion strains, locus YOR184W, strain ser1, hits give low values 0.979 | S. cerevisiae deletion strains, locus YOR231W, strain MKK1, hits give low values 0.961 | S. cerevisiae deletion strains, locus YOR265W, strain rbl2, hits give low values 0.998 | S. cerevisiae deletion strains, locus YOR270C, strain vph1, hits give low values 1.01 | S. cerevisiae deletion strains, locus YOR290C, strain snf2, hits give low values 0.986 | S. cerevisiae deletion strains, locus YOR316C, strain cot1, hits give low values 0.978 | S. cerevisiae deletion strains, locus YPL051W, strain arl3, hits give low values 0.995 | S. cerevisiae deletion strains, locus YPL055C, strain LGE1, hits give low values 0.986 | S. cerevisiae deletion strains, locus YPL078C, strain atp4, hits give low values 0.988 | S. cerevisiae deletion strains, locus YPL106C, strain sse1, hits give low values 0.977 | S. cerevisiae deletion strains, locus YPL240C, strain hsp82, hits give low values 0.997 | S. cerevisiae deletion strains, locus YPL241C, strain CIN2, hits give low values 1 | S. cerevisiae deletion strains, locus YPL256C, strain CLN2, hits give low values 0.937 | S. cerevisiae deletion strains, locus YPR119W, strain clb2, hits give low values 0.969 | S. cerevisiae deletion strains, locus YPR141C, strain kar3, hits give low values 0.987 | S. cerevisiae deletion strains, locus YPR163C, strain tif3, hits give low values 0.973 | S. cerevisiae deletion strains, locus YPR167C, strain met16, hits give low values 0.978 | S. cerevisiae deletion strains, strain wtn01, hits give low values 0.97 | S. cerevisiae strains, strain wild type, hits give low values 1
